In PubChem BioAssay (NCI) one finds growth data, which are given here for ten compounds.

The panel holds about 83,000 compounds, 20% with a hit somewhere; the sample as a whole holds those more often.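 In brief: 96-well plates, 48 h treatment, single concentration, percent growth endpoint.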 A number with no mark means an inactive call. Calls of active or inactive are those of the source. The calls were made as follows: active = growth percent below 10; inactive = the rest.

This assay deals with RXF 393 renal. Briefly: NCI-60 one-dose screen, 48 h (100 = growth as untreated, 0 = no growth, -100 = all killed). To be noted: 10 µM unless noted.
As for `Cc1cnc(/C=C/C(=O)O)cc1-c1cc2c(cc1C)C(C)(C)CCC2(C)C`, the growth is 93.7%.

As to `CC1=C(CNO)C2=C(C)C3(CC3)[C@@](C)(O)C(=O)C2=C1`, the growth is -70.3% (active).

On to `CC12CC=CCC1CCC1C2CCC2(C)C(c3ccc(=O)oc3)CCC12O` (stereo not given), for which the growth was -46.5% (active).

In the case of `Fc1c[c-]c(-c2ccccn2)c(F)c1.[CH3-].[Pt+2].c1ccc([PH+](c2ccccc2)c2ccccn2)cc1`, the growth was -64.8% (active).

Turning to `CN[C@@]1(c2ccccc2Cl)CCCC[C@@H]1NCC1CCCO1` (stereo not given in full), the growth was 106%.

As to `CC(C)=CC1C(C(=O)OCc2cccc(Oc3ccccc3)c2)C1(C)C` (stereo not given), the growth is 121%.

As for `CCCCCCCC[n+]1ccc2ccccc2c1`, the growth was 97.4%.

On to `COC(=O)[C@@H](C)C[C@H](Cc1ccccc1)NC(=O)c1csc([C@@H](C[C@H](C(C)C)N(C)C(=O)C2(NC(=O)[C@H]3CCCCN3C)CC2)OC(C)=O)n1`, for which the growth is 77.5%.

For the compound `CC(=O)c1ccc(C(=O)NCC2CCC3(CC2)OOC2(CCCCC2)OO3)cc1`, the growth is 84.7%.

With `COC(=O)[C@@H](C[C@H](Cc1ccccc1)NC(=O)c1csc([C@@H](C[C@H](C(C)C)N(C)C(=O)[C@@H](NC(=O)[C@H]2CCCCN2C)C(C)C)OC(C)=O)n1)NC(=O)OCc1ccccc1`, the growth was 39.8% [9.5 µM].
